# Shown is part of a subset that was picked to be rich in the strongest signals.
# B1: GS13599A-bth-520-23-520 (Bacteroides thetaiotaomicron) (protein)
# chain: SEDTMDRINKDHDHTTSVASRFILADVITSTAFSNASGDINTYASSYIEYEVGVDNQLYYAEVRENEPSSSSTFNNSWNGIYSSLKNARIIIDQCGEGGRDHGNDVTRGMAEVMAAYNCALIADFFGDAPCSQAALVDEKGSPVYMTPKMDTQQEIYTQIISYLDDAIANLQKEDLADVTEQDFLYAGDADKWLKFAYGLKARYTMRLINRSSNKSADYEKVLDYVSKSFTSADDQAAFDIYDSNNINPFYGFYNSRAGFGASTSLGTKLLAYNDPRANRAFFTPIVDKKRSQVAANDPSLVPAPNGSPDQSTSKYGISAFVYAKTAPTLLMSYHELMFLKAEALCRLNRDAEDALKEAVVAGLLNAENSISIAIKELGSGLNTNSSEVITETSAGKYFDDVVKAKYAANPLQETMIQKYLAMWGASGEATETYNDFRRMKGLNENFITLTNPNNSSKFPLRYPYGNSDTAANPEVKAAYGNGDYVYSEPVWWAGGSR
# Experiments:
# Assay in all cases: glycan array binding signal (z-score within array); higher = stronger binding
# Details in all cases: glycan notation: IUPAC condensed, linker removed
# [1] = target: GlcA3S(b1-3)Gal(b1-4)GlcNAc(b1-2)Man
# Outline: (§1)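 The Consortium for Functional Glycomics database supplied 3228 glycan arrays, of which those lacking an available protein sequence were dropped. The binding signal, a within-array Z-score, was averaged across arrays of the same protein sequence and across linkers. Negative scores can be read as non-binding.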
# [2] = target: GlcNAc(a1-4)Gal(b1-4)GlcNAc
# Outline: as §1
# [3] = target: GlcNAc(b1-2)Man(a1-3)[GlcNAc(b1-4)][GlcNAc(b1-2)Man(a1-6)]Man(b1-4)GlcNAc(b1-4)GlcNAc
# Outline: as §1
# [4] = target: GlcNAc(b1-2)[GlcNAc(b1-4)]Man(a1-3)[GlcNAc(b1-4)][GlcNAc(b1-2)Man(a1-6)]Man(b1-4)GlcNAc(b1-4)GlcNAc
# Outline: as §1
# GlcNAc(b1-3)Fuc = target: GlcNAc(b1-3)Fuc
# Outline: as §1
# [5] = target: GlcNAc(b1-3)Gal(b1-3)GalNAc
# Outline: as §1
# [6] = target: GlcNAc(b1-3)Gal(b1-4)GlcNAc(b1-2)[GlcNAc(b1-3)Gal(b1-4)GlcNAc(b1-6)]Man(a1-6)[GlcNAc(b1-3)Gal(b1-4)GlcNAc(b1-2)Man(a1-3)]Man(b1-4)GlcNAc(b1-4)GlcNAc
# Outline: as §1
# [7] = target: GlcNAc(b1-3)Gal(b1-4)GlcNAc(b1-3)Gal(b1-4)GlcNAc(b1-2)Man(a1-3)[GlcNAc(b1-3)Gal(b1-4)GlcNAc(b1-3)Gal(b1-4)GlcNAc(b1-2)Man(a1-6)]Man(b1-4)GlcNAc(b1-4)GlcNAc
# Outline: as §1
# [8] = target: GlcNAc(b1-3)Gal(b1-4)GlcNAc(b1-3)Gal(b1-4)GlcNAc(b1-3)Gal(b1-4)GlcNAc(b1-2)[GlcNAc(b1-3)Gal(b1-4)GlcNAc(b1-3)Gal(b1-4)GlcNAc(b1-3)Gal(b1-4)GlcNAc(b1-6)]Man(a1-6)[GlcNAc(b1-3)Gal(b1-4)GlcNAc(b1-3)Gal(b1-4)GlcNAc(b1-3)Gal(b1-4)GlcNAc(b1-2)Man(a1-3)]Man(b1-4)GlcNAc(b1-4)[Fuc(a1-6)]GlcNAc
# Outline: as §1
# GlcNAc(b1-3)GalNAc = target: GlcNAc(b1-3)GalNAc
# Outline: as §1
# [9] = target: GlcNAc(b1-4)GlcNAc(b1-4)GlcNAc
# Outline: as §1
# GlcNAc(b1-6)GalNAc = target: GlcNAc(b1-6)GalNAc
# Outline: as §1
# Kdn(a2-3)Gal(b1-4)GlcNAc = target: Kdn(a2-3)Gal(b1-4)GlcNAc
# Outline: as §1
# [10] = target: Man(a1-2)Man(a1-2)Man(a1-3)Man
# Outline: as §1
# Man(a1-3)[Man(a1-6)]Man = target: Man(a1-3)[Man(a1-6)]Man
# Outline: as §1
# [11] = target: Man(a1-3)[Man(a1-6)]Man(b1-4)GlcNAc(b1-4)[Fuc(a1-6)]GlcNAc
# Outline: as §1
# [12] = target: Neu5Ac(a2-3)Gal(b1-3)GlcNAc(b1-2)Man(a1-3)[GlcNAc(b1-4)][Neu5Ac(a2-3)Gal(b1-3)GlcNAc(b1-2)Man(a1-6)]Man(b1-4)GlcNAc(b1-4)GlcNAc
# Outline: as §1
# [13] = target: Neu5Ac(a2-3)Gal(b1-4)GlcNAc(b1-3)Gal(b1-4)[Fuc(a1-3)]GlcNAc
# Outline: as §1
# [14] = target: Neu5Ac(a2-3)[Neu5Ac(a2-6)]GalNAc
# Outline: as §1
# [15] = target: Neu5Ac(a2-6)Gal(b1-4)GlcNAc(b1-2)Man(a1-3)[Man(a1-6)]Man(b1-4)GlcNAc(b1-4)GlcNAc
# Outline: as §1
# [16] = target: Neu5Ac(a2-6)Gal(b1-4)GlcNAc(b1-3)Gal(b1-4)GlcNAc
# Outline: as §1
# [17] = target: Neu5Ac(a2-6)Gal(b1-4)GlcNAc(b1-3)Gal(b1-4)GlcNAc(b1-3)Gal(b1-4)GlcNAc(b1-2)Man(a1-3)[Neu5Ac(a2-6)Gal(b1-4)GlcNAc(b1-3)Gal(b1-4)GlcNAc(b1-3)Gal(b1-4)GlcNAc(b1-2)Man(a1-6)]GalNAc
# Outline: as §1
# [18] = target: Neu5Ac(a2-6)Gal(b1-4)GlcNAc(b1-3)[Neu5Ac(a2-6)Gal(b1-4)GlcNAc(b1-6)]GalNAc
# Outline: as §1
# [19] = target: Neu5Ac(a2-6)GlcNAc(b1-4)GlcNAc
# Outline: as §1
# [20] = target: Neu5Ac(a2-8)Neu5Ac(a2-8)Neu5Ac(a2-3)[Gal(b1-3)GalNAc(b1-4)]Gal(b1-4)Glc
# Outline: as §1
# [21] = target: Neu5Ac(a2-8)Neu5Ac(a2-8)Neu5Ac(a2-3)[GalNAc(b1-4)]Gal(b1-4)Glc
# Outline: as §1
# [22] = target: Neu5Gc(a2-3)Gal(b1-4)GlcNAc
# Outline: as §1
# [23] = target: Neu5Gc(b2-6)Gal(b1-4)GlcNAc
# Outline: as §1
binder,measurement,setting,value
B1,glycan array binding signal (z-score),[1],-0.448
same,glycan array binding signal (z-score),[2],-0.237
same,glycan array binding signal (z-score),[3],2.52
same,glycan array binding signal (z-score),[4],-1.27
same,glycan array binding signal (z-score),GlcNAc(b1-3)Fuc,-0.118
same,glycan array binding signal (z-score),[5],1.12
same,glycan array binding signal (z-score),[6],1.84
same,glycan array binding signal (z-score),[7],1.66
same,glycan array binding signal (z-score),[8],0.815
same,glycan array binding signal (z-score),GlcNAc(b1-3)GalNAc,-0.348
same,glycan array binding signal (z-score),[9],-0.942
same,glycan array binding signal (z-score),GlcNAc(b1-6)GalNAc,-0.798
same,glycan array binding signal (z-score),Kdn(a2-3)Gal(b1-4)GlcNAc,0.096
same,glycan array binding signal (z-score),[10],0.245
same,glycan array binding signal (z-score),Man(a1-3)[Man(a1-6)]Man,0.71
same,glycan array binding signal (z-score),[11],0.777
same,glycan array binding signal (z-score),[12],0.566
same,glycan array binding signal (z-score),[13],-0.897
same,glycan array binding signal (z-score),[14],-0.336
same,glycan array binding signal (z-score),[15],0.864
same,glycan array binding signal (z-score),[16],-1.27
same,glycan array binding signal (z-score),[17],2.37
same,glycan array binding signal (z-score),[18],0.2
same,glycan array binding signal (z-score),[19],0.611
same,glycan array binding signal (z-score),[20],1.71
same,glycan array binding signal (z-score),[21],-1.68
same,glycan array binding signal (z-score),[22],-0.966
same,glycan array binding signal (z-score),[23],-0.127

# From the supplement of paper PMC8728848
